# USP2a block: qHTS Assay for Inhibitors of Ubiquitin-specific Protease USP2a Using CHOP2 as the Reporter; AID 463254, 2010; USP2 core, Ub-CHOP2 coupled fluorogenic reporter, 485/531; 330,000 compounds, 0.01% hits; Potency, µM (series often up to 38.3 µM), actives largely listed as inhibitors
# Target sequence (O75604 whole entry, looked up): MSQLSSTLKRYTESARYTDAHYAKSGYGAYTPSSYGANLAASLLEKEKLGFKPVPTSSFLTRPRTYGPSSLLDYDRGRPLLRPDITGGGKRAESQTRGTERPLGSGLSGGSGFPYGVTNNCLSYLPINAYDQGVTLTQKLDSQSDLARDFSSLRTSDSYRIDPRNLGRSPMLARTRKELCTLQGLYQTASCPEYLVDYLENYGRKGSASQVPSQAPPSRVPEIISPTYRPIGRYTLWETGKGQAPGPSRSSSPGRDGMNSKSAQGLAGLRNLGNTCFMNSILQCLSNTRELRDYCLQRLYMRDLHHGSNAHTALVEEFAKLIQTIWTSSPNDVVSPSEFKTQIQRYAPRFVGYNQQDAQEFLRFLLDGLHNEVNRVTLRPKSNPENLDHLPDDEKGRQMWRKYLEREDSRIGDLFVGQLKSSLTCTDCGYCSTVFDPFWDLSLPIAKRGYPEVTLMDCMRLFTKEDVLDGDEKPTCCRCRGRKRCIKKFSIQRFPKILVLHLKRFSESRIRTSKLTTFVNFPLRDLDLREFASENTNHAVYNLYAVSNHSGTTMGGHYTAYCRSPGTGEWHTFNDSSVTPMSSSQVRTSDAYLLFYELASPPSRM
#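 Deubiquitinase activity read as fluorescence (485/531 nm) after Ub-CHOP2 cleavage activates the enterokinase reporter on its substrate; USP2 core 10nM, Ub-CHOP2 and substrate 25nM each, 30min compound preincubation then 60min RT; data normalized to NEM, curves fitted.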
# p53 reactivator: qHTS assay for re-activators of p53 using a Luc reporter. H1299 p53-A138V BP100-luciferase reporter, luminescence, 24 h. Potency, µM (titrated, usually from 92.2 µM), usual class: activators. 320,000 compounds, 0.063% hits; further: nearly all actives have a fitted effect of over 45% in size
#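 p53-null H1299 cells stably carrying temperature-sensitive p53-A138V and a BP100-luciferase reporter were pinned with compounds (4-point, 1:5 series) and held 24 hrs at 37 deg C. Luminescence was read 10 min after detection reagent.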
# Eya2 phos inh: qHTS Assay for Inhibitors of the Phosphatase Activity of Eya2 | Protein phosphatase EYA2 (Homo sapiens), O00167 | recombinant Eya2, OMFP fluorescence dephosphorylation (OMFP is methylfluorescein phosphate) | Potency, µM (doses to about 76.9 µM), hits mostly inhibitors | 330,000 compounds, 0.006% hits | AID 488837, 2010
#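 Eya2 (0.2 uM) preincubated 10 min at ambient with compound, then OMFP substrate added at 50 uM; 10 min reaction in 50 mM HEPES pH 7.5, 50 mM NaCl, 5 uM MgCl2, 0.05% BSA, 1 mM DTT. Fluorescence read at Ex 485/Em 525 nm.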
# BCR signal inh: qHTS Assay to Find Inhibitors of Chronic Active B-Cell Receptor Signaling. 340,000 compounds, 0.05% hits. ABC-DLBCL IkBa-CBG/CBR reporter, luminescence ratio, 4 h. Potency, µM (highest dose often 46.1 µM), usual class: inhibitors; active means well fitted inhibition curve with a large enough effect in the signal ratio, with a control signal flat, not every such curve was filed as active; inconclusive means small, poorly fitted or top-dose-only effect, or effect the other way, or a change in a side signal; the % refers to the signal ratio
#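 TMD8 ABC-DLBCL cells carrying doxycycline-inducible green luciferase fused to IkappaBalpha plus unfused red luciferase were exposed to compounds (up to 46 uM) for 4 hrs at 37C. Activity came from the overlap-corrected green/red luminescence ratio.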
# B2AR arrestin: qHTS assay of beta-arrestin-biased ligands of beta2-adrenergic receptor; Beta-2 adrenergic receptor (Homo sapiens), P07550; beta-arrestin recruitment to beta2AR, cell-based reporter; Potency, µM (top dose mostly 46.1 µM), usual class: activators; 330,000 compounds, 0.02% hits; AID 492947, 2010; further: nearly all actives have a fitted effect of over 65% in size
# A number is an active result; n = inactive; u = inconclusive; x = not tested or not shown; [ ] = dose if it differs, or a comment. The list is not random: actives were taken first. Their share in the collection is about 0.15%. Unless noted, the call rests on the fitted dose curve; in most records, active means well fitted curve in the direction sought with a large enough effect; inconclusive means small, poorly fitted or top-dose-only effect, or another doubt; inactive means no such curve, though single readings can be large; an effect the other way counts as inactive or inconclusive.
SMILES,USP2a block,p53 reactivator,Eya2 phos inh,BCR signal inh,B2AR arrestin
CCCC[C@]12Cc3cc(C#N)ccc3C(O1)c1c(cc(C)n(-c3ccccc3)c1=O)O2,n[7.66 µM],x,n[15.4 µM],n[9.22 µM],n[9.22 µM]
Cc1cccc(C)c1OCc1cc(C(=O)N2CC3C[C@@H]4CC2C[C@H](C3)C4)no1,n,n,n,n,n
CCc1cccc(NC(=O)CN2C(=O)COc3ccc(S(=O)(=O)N4CCC(C)CC4)cc32)c1,x,x,x,n,x
CC1=NN(C(N)=S)C(=O)C1N=Nc1cccc(C)c1 (centres undefined),n,n,n,u,1.3µM
COc1cccc(-c2nnc(-c3ccco3)o2)c1,n,40µM,n,u,n
CCOc1cccc(/C=C/c2ccc3cccc(O)c3n2)c1OC,n,13µM,n,u,u
CC(=O)NC(c1ccco1)c1cc(Cl)c2ccc(N(C)C)nc2c1O (centres undefined),n,x,n,n,n
CN(c1ccc(C(=O)COC(=O)C2CC2)cc1)S(C)(=O)=O,n,35µM,n,n,n
Cc1ccc(C(=O)/C=C/c2ccc(F)cc2)o1,n,45µM,n,u,n
COc1cccc2sc(Nc3nc(-c4ccccn4)cs3)nc12,n,25µM,n,u,u
CC1=NN(C(N)=S)C(=O)C1N=Nc1ccc(O)cc1 (centres undefined),n,n,n,u,n
c1ccc(-c2noc(-c3ccco3)n2)nc1,n,22µM,n,u,n
CCN1CCN(c2nc(N)c([N+](=O)[O-])c(Nc3ccc(C)c(C)c3)n2)CC1,n,n,n,n,n
CCN(Cc1ccccc1)C(=O)Cn1c(=O)n(-c2ccc(Cl)cc2)c(=O)c2c(C)c(C(=O)N(C)C)sc21,x,x,x,n,x
COc1ccc(NC(=O)c2c(NCc3cccc(OC)c3)sc3c2CCC3)cc1,x,x,x,n,x
CCOC(=O)C1CCN(C(=O)c2ccc(N(C)S(C)(=O)=O)cc2)CC1,n,n,n,n,n
N/C(=N\OC(=O)c1ccc2ccccc2c1)c1ccccc1Cl,n,20µM,n,u,n
CC1=NN(C(N)=S)C(=O)C1N=Nc1ccc(F)cc1 (centres undefined),n,25µM,n,u,2.5µM
COc1ccc(CCn2nnnc2C2(c3ccc(C)cc3)CC2)cc1,x,x,n,x,x
Cc1ccc(OCc2cc(C(=O)N3CC4C[C@@H]5CC3C[C@H](C4)C5)no2)cc1C,n,28µM,n,n,n
O=C1CC(c2ccccc2)c2c(n3ncnc3[nH]c2=O)N1 (centres undefined),x,x,x,n,x
CC1=NN(C(N)=S)C(=O)C1N=Nc1cccc(C(=O)O)c1 (centres undefined),n,n,n,u,n
CCCCN(CCCC)C(=O)c1c[nH]c2ccc(S(=O)(=O)Nc3cccc(Cl)c3C)cc2c1=O,n,x,n,u,n
Oc1cccc2ccc(/C=C/c3ccccc3Cl)nc12,n,u,n,u,n
CCOC(=O)c1c(S(=O)(=O)N2CCCC(C(=O)NCc3ccccc3Cl)C2)c(C)n(C)c1C (centres undefined),x,x,x,n,x
SMILES,USP2a block,p53 reactivator,Eya2 phos inh,BCR signal inh,B2AR arrestin
O=C1O/C(=C/Br)CCC1c1cccc2ccccc12 (centres undefined),x,x,n,x,x
C#CCOCCOCCOCCNc1nc(N2CCN(C(=O)CCCCCCCCCCNC(=O)[C@H]([C@@H](C)CC)n3cc(CCCCCN)nn3)CC2)nc(N2CCN(C(=O)CCCCCCCCCCNC(=O)[C@H](CCCCN)n3cc(CCCC(=O)O)nn3)CC2)n1,10µM,n,n,u,n
Cc1c(C(=O)Nc2nnc(C3CC3)s2)oc2ccccc12,n,5µM,n,n,n
O=C(O)c1cc(O)c2c(c1)[C@@H]([C@H]1c3cc(C(=O)O)cc(O)c3C(=O)c3c(O[C@@H]4O[C@H](CO)[C@@H](O)[C@H](O)[C@H]4O)cccc31)c1cccc(OC3O[C@H](CO)[C@@H](O)[C@H](O)[C@H]3O)c1C2=O (some centres undefined),3.2µM,n,n,n,n
COc1ccc(C)cc1NC(=O)c1cc(S(=O)(=O)N2CCN(c3cccc(C)c3C)CC2)ccc1F,x,x,x,n,x
CCOc1cccc(/C=C/c2ccc3cccc(O)c3n2)c1O,n,10µM,n,u,n
COc1ccc(/C=N/NC(=O)c2ccc(CSc3nc(C)cc(C)n3)cc2)cc1O,n,n,n,16µM,n
Cc1c(C(=O)Nc2nnc(C3CC3)s2)oc2c(Cl)cccc12,n,n,n,n,n
O=C(CCCCCN1CCN(c2ccccc2-c2ccccc2)CC1)NC1CCCc2ccccc21 (centres undefined),x,x,n,x,x
COc1ccc(CNC(=S)N/N=C(/C)c2ccccc2)cc1,n,28µM,n,n,n
Cc1c(Cl)cccc1NC(=O)CSc1nc(=O)n(Cc2cccnc2)c2c1CCC2,x,x,x,n,x
COCCN(Cc1cc2cc(C)cc(C)c2nc1Cl)C(=O)Nc1ccccc1,n,u,n,16µM,n
Cc1ccc(S(=O)(=O)N2CCN(C(=O)/C=C/c3ccco3)CC2)cc1,n,n,n,n,n
N/C(=N\OC(=O)c1ccc2ccccc2c1)c1ccncc1,n,n,n,n,n
Cc1cc(C)c2nc(Cl)c(CN(Cc3ccco3)C(=O)Nc3ccccc3C)cc2c1,n,n,n,n,n
O=C(Oc1cccc2cccnc12)c1ccco1,n,n,n,23µM,n
C#CCOCCOCCOCCNc1nc(N2CCN(C(=O)CCCCCCCCCCNC(=O)[C@H]([C@@H](C)CC)n3cc(CCCCCN)nn3)CC2)nc(N2CCN(C(=O)CCCCCCCCCCNC(=O)[C@@H]([C@H](C)CC)n3cc(CCCCCN)nn3)CC2)n1,5µM,n,28µM,u,n
COc1ccccc1/C=C/c1ccc2cccc(O)c2n1,n,u,n,u,n
CC1=NN(C(N)=S)C(=O)C1N=Nc1ccc([N+](=O)[O-])cc1 (centres undefined),n,n,n,u,7.1µM
c1ccc(-c2noc(-c3ccno3)n2)nc1,n,n,n,u,n
c1cc(CNc2ccc3c(c2)OCCO3)ccn1,n,25µM,n,n,n
Cn1c2cc(B(O)O)sc2c2cnn(Cc3c(F)cccc3F)c(=O)c21,n,x,n,n,n
Cc1ccc(Nc2n[nH]c(C)c2[N+](=O)[O-])cc1C,n,22µM,n,n,n
Cc1ccc(C)c(S(=O)(=O)N2CCN(C(=O)/C=C/c3ccco3)CC2)c1,22µM,n,n,n,n
O=C(NCc1ccncc1)Nc1ccc2c(c1)OCO2,n,n,n,n,n
COc1cccc2sc(NNC(=O)COc3ccccc3)nc12,n,n,n,n,n

# Screening data deposited in PubChem BioAssay by National Center for Advancing Translational Sciences (NCATS).
